Bioassay records (PubChem)
This excerpt belongs to a sample that is enriched for hits.
HIV RNase H inh-1 – blocks HIV-1 RNase H cleavage of RNA/DNA duplex. P04585. RT-RNase H RNA/DNA duplex cleavage, fluorescence. inhibition, % at 10 µM. 1.9% of 65,000 active; in the data active = inhibition above about 50%
RmlC RmlD mix – RmlC/RmlD inhibition, mixture screen; RmlC/RmlD coupled enzyme inhibition, 384-well mixture HTS; inhibition, % at 5.5 µM; 0.39% of 110,000 active; in the data active = inhibition above about 30%, passing the limit was not always enough; inconclusive = no clear call, values can overlap the other calls
HIV RNase H inh-2 – confirmation of HIV-1 reverse transcriptase RNase H inhibitors; shares compounds with HIV RNase H inh-1; Recombinant RT RNase H, fluorescent RNA/DNA duplex cleavage; inhibition, % at 10 µM; 39% of 1,000 active; AID 651; in the data active = inhibition above about 48%; inconclusive = no clear call, values can overlap the other calls
The depositor's hits bear a star; i = inactive; ? = inconclusive; nt = not tested or not shown.

SMILES	HIV RNase H inh-1	RmlC RmlD mix	HIV RNase H inh-2
COc1ccc(S(=O)(=O)N2Cc3ccccc3CC2C(=O)Nc2nccs2)cc1 (stereo not drawn)	nt	7.1	nt
Cc1c(C)c2cc(Cl)c(O)c(CN3CCCC(C)C3)c2oc1=O (stereo not drawn)	-0.5	112.5*	nt
CC(C)C(C(=O)C=[N+]=[N-])N1C(=O)c2ccccc2C1=O (stereo not drawn)	-7.5	5.7	nt
CC(C)c1ccc(O)c(N)c1	57.6*	-11.3	-12.6
CC(=O)c1cc(-c2ccccc2)n(CC(=O)N2CCC(N3CCCCC3)CC2)c1C	-9.7	-86.0	nt
COC(=O)c1ccc2c(c1)N(Cc1nc(-c3cccc(Cl)c3)oc1C)C(=O)C1CCCN21 (stereo not drawn)	20.3	nt	nt
COc1ccccc1-c1c(C#N)c(SCC(=O)N2CCCC2)nc(C)c1C(N)=O	65.1*	4.3	-1.7
Cc1ccc(N2C(=O)C3C(C2=O)C2C=CC3C23CC3)cc1 (stereo not drawn)	1.2	-1.1	nt
Cc1cc(/C=C(\C#N)C(=O)OCC(=O)NC(=O)NC(C)(C)C)c(C)n1CCC(C)C	nt	2.4	nt
Cc1ccc(CNc2ccc(O)cc2)cc1	57.1*	nt	3.5
O=C1CCCc2nc(N3CCc4ccccc43)ncc21	3.0	-10.3	nt
O=c1cc(CN2CCN(c3ccccc3)CC2)c2cc(O)c(-c3ccccc3)cc2o1	72.9*	3.7	68.9*
CC(=O)N1CCN(S(=O)(=O)c2cccc(C(=O)NC3CCCc4ccccc43)c2)CC1 (stereo not drawn)	nt	49.4	nt
O=C1CC(c2ccc(S(=O)(=O)N3CCCCC3)cc2)CN1 (stereo not drawn)	-9.9	10.9	nt
Cc1c(C(=O)N2CCN(c3ccccc3F)CC2)sc2nc(-c3ccccc3)cn12	-8.7	-9.8	nt
COc1ccc(-c2nn3c(C4CCCCC4)nnc3s2)cc1OC	37.5	-2.6	nt
Cn1c(-c2cc3ccc(OC(=O)C(C)(C)C)cc3oc2=O)nc2ccccc21	nt	-40.7	nt
O[C@H]1[C@H](O)[C@@H](O)CN2CC[C@H](O)[C@H]12	nt	-13.3	nt
COC(=O)c1ccc(C2CC(=O)NC3=C2C(=O)CCC3)cc1 (stereo not drawn)	91.5*	-5.7	38.4
O=C(NC1CCS(=O)(=O)C1)c1c(NC(=O)C2COc3ccccc3O2)sc2c1CCCC2 (stereo not drawn)	54.3*	2.3	70.0*
COCCN1Cc2cccc(C(=O)Nc3ccc4c(c3)OCCO4)c2C1=O	1.1	-12.8	nt
CCc1cccc(CC)c1NC(=O)C1CC(=O)N(c2ccc3c(c2)OCCO3)C1 (stereo not drawn)	nt	14.0	nt
CCOc1ccccc1NS(=O)(=O)c1c(C)noc1C	8.4	8.1	nt
CCSc1nc2c(c(=O)[nH]c(=O)n2C)n1CC(O)COc1ccccc1C (stereo not drawn)	75.7*	6.3	37.1
N#Cc1nc(-c2ccc(OCc3ccccc3)cc2)oc1N1CCC(C(N)=O)CC1	44.8	nt	nt
SMILES	HIV RNase H inh-1	RmlC RmlD mix	HIV RNase H inh-2
Cc1cc(NC(=O)COC(=O)c2ccc(S(=O)(=O)N3CCCc4ccccc43)cc2)no1	-25.8	?	nt
COc1cc(OC)c2c(N)c(C#N)c(C(F)(F)C(F)(F)F)nc2c1	nt	-0.5	nt
Cc1ccc(-c2cc(C(=O)Nc3cccnc3)c3ccccc3n2)o1	68.7*	-20.9	31.6
Nc1c(C(=O)NCCN2CCOCC2)c2nc3ccccc3nc2n1-c1cccc(F)c1	-13.8	20.0	nt
CCCCOc1ccccc1P(=O)(O)CP(=O)(c1ccccc1)c1ccccc1	-0.4	-15.6	nt
Cc1nnc(NC(=O)NC(C)N2C(=O)C3C4C=CC(C4)C3C2=O)s1 (stereo not drawn)	55.4*	6.9	-1.3
Cc1ccc(OC(C)C(=O)Nc2ccc(S(=O)(=O)Nc3cc(C)on3)cc2)cc1 (stereo not drawn)	nt	-7.7	nt
CCCc1cc(C(=O)Nc2cccc(C(C)=O)c2)no1	-7.1	3.1	nt
CC1(C)Cc2[nH]c(=O)c(C#N)cc2CS1	16.6	4.6	nt
COc1ccc(C2(O)CCN(C(=O)NC3CCCCC3)CC2)cc1	1.9	1.1	nt
CN1CCN(Cc2c(O)ccc3occ(C(=O)c4ccccc4)c23)CC1	-2.2	10.6	nt
COc1ccccc1NC(=O)COc1ccc(Br)cc1CO	nt	1.9	nt
Cc1nn2c(-c3cccc(NC(=O)CSc4nc5ccccc5o4)c3)nnc2c2ccccc12	88.5*	13.3	66.4*
O=C(c1cc([N+](=O)[O-])ccc1N1CCCCC1)N1CCCCC1	nt	8.6	nt
CS(=O)(=O)N1CCN(c2nc(-c3ccccc3)cs2)CC1	-0.7	-8.0	nt
O=C(NNC1=C(C(=O)C(F)(F)F)CCC1)c1ccc(Br)cc1	nt	-16.2	nt
O=C1c2cccc3c(Cl)ccc(c23)C(=O)N1O	-11.9	9.0	nt
COC(=O)CSc1ncnc2c1sc1nc(N3CCOCC3)c3c(c12)CCCC3	nt	-17.6	nt
CC1CCCN(CCC(=O)Nc2ccc(Br)cc2)C1 (stereo not drawn)	nt	8.3	nt
CCc1nnc(NC(=O)NCN2C(=O)C3C4C=CC(C4)C3C2=O)s1 (stereo not drawn)	-3.1	-11.8	nt
COc1ccc(CCNC(=O)c2ccc3nc(-c4ccco4)c(-c4ccco4)nc3c2)cc1OC	93.1*	nt	-0.1
CCCCCCNC(=O)c1c(N)n(/N=C/c2ccco2)c2nc3ccccc3nc12	71.2*	nt	88.4*
CCCN1Cc2cccc(C(=O)NCc3ccccc3OC)c2C1=O	nt	-8.9	nt
CC1CCN(S(=O)(=O)c2ccc(NC(=O)Cn3nnc(-c4ccccc4F)n3)cc2)CC1	69.4*	6.4	39.0
Cc1ccc(-c2ccc(=O)n(CC(=O)N3CCN(c4cccc(C)c4)C(C)C3)n2)cc1 (stereo not drawn)	-22.6	-1.8	nt
SMILES	HIV RNase H inh-1	RmlC RmlD mix	HIV RNase H inh-2
Nc1c(C(=O)NCc2cccnc2)sc(=S)n1-c1ccccc1	59.8*	9.6	63.4*
CCOC(=O)C1CCCN(C(=O)Cn2sc3nc(C)cc(C)c3c2=O)C1 (stereo not drawn)	85.0*	5.2	50.8*
Cc1cc(C)n(-c2nc(SCC(=O)Nc3nccs3)c3c4c(sc3n2)COC(C)(C)C4)n1	24.7	8.5	nt
Cc1ccccc1Nc1ncnc2c1cnn2-c1ccccc1	-4.4	-4.2	nt
C=CCc1c(C)[nH]c(=S)c(C#N)c1C	77.2*	-12.6	59.4*
OC(c1cccs1)(c1cccs1)C1C[N+]2(CF)CCC1CC2 (stereo not drawn)	nt	5.8	nt
COc1ccc(CNC(=O)CN(CC2CCCO2)C(=O)CNS(=O)(=O)c2ccccc2)cc1 (stereo not drawn)	-5.7	-19.3	nt
N#Cc1c(-c2ccco2)cc(-c2cccnc2)nc1N	-22.4	?	nt
COc1ccc(Br)cc1/C=c1\sc2nc(-c3ccco3)nn2c1=O	73.2*	4.7	?
CCCC(=O)Nc1cc(OC)c(NC(=O)NC2CCCCC2)cc1OC	53.0*	-8.2	8.5
NC(=O)c1nn(-c2ccccc2)nc1NC(=O)CN1CCCCC1	-6.0	6.5	nt
CCOC(=O)c1c(C)n(C)c2ccc(OC(=O)c3ccco3)cc12	nt	6.6	nt
COc1ccc(N2CCN(Cc3cc(=O)oc4ccc(Cl)cc34)CC2)cc1	23.6	11.0	nt
N#Cc1nc(-c2ccc(OCc3ccc(Cl)cc3)cc2)oc1NCc1cccnc1	76.1*	-15.3	64.8*
CCc1nc(SCC(=O)NCC2CCCO2)c2oc3ccccc3c2n1 (stereo not drawn)	-7.2	4.5	nt
COc1ccc(N2CCN(Cc3cc(=O)oc4cc5c(cc34)CCCC5)CC2)cc1	81.5*	1.6	62.7*
NS(=O)(=O)c1ccc(CCNC(=O)C2Cc3ccccc3CN2C(=O)c2ccco2)cc1 (stereo not drawn)	nt	7.9	nt
COc1cccc(OC)c1C(=O)Nc1ccccc1N1CCCC1	-11.7	13.2	nt
CCOC(=O)Cc1csc(NC(=O)CN(C)S(=O)(=O)c2cccc3cccnc23)n1	-17.7	-7.1	nt
CCOC(=O)CC(=O)CSc1nnc2sc3ccccc3n12	-6.2	4.9	nt
